This passage reports ETS1 binding intensity and RUNX1 binding intensity results from the supplement of paper PMC10681739.

Assay [1] concerns the target T1, ETS1 (UniProt P14921).
T1 sequence: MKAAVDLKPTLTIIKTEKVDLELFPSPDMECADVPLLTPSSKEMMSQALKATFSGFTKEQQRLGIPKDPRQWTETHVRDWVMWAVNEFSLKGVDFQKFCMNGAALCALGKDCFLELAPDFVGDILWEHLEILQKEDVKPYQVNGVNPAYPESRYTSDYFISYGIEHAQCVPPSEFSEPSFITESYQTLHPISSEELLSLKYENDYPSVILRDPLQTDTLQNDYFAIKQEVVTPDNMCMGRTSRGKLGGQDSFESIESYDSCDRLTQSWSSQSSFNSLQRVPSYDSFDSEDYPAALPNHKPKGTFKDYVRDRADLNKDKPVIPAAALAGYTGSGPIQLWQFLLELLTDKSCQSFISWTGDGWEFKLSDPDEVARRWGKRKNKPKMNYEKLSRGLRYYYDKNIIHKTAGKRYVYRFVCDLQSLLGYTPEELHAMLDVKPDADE
Nature of the assay: ETS1 binding intensity (PBM fluorescence), ETS1 alone (arbitrary fluorescence units); higher = stronger binding. To be noted: ETS1 concentration 1 nM; RUNX1 concentration 0 nM.

The next assay addresses RUNX1 (UniProt Q01196). The assay can be described thus: RUNX1 binding intensity (PBM fluorescence), RUNX1 alone (arbitrary fluorescence units); higher = stronger binding. To be noted: RUNX1 concentration 2 nM; ETS1 concentration 0 nM. On the procedure: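 Cooperative gcPBM on 36-bp genomic probes with neighbouring ETS1 and RUNX1 sites. Recombinant human RUNX1 (2 nM) was incubated alone or with ETS1 (25 nM) and detected with anti-RUNX1 antibody plus Alexa488 secondary. Values are medians over 4 replicate spots; the RUNX1+ETS1 data were normalised to the RUNX1-only data. The probes sit in constant array flanks that are not printed.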

Assay [2] has as its target T1, ETS1. The assay can be described thus: ETS1 binding intensity (PBM fluorescence) in presence of RUNX1, normalised to ETS1-only experiment (arbitrary fluorescence units); higher = stronger binding. To be noted: ETS1 concentration 1 nM; RUNX1 concentration 25 nM.
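Wherever RUNX1 binding intensity (PBM fluorescence), RUNX1 alone is given: Full-length recombinant human RUNX1 bound to double-stranded 36-bp genomic probes on a high-density microarray, scored as Alexa488 fluorescence per spot via anti-RUNX1 antibody, median of four replicate spots.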

Chain of RUNX1 (Q01196 whole entry): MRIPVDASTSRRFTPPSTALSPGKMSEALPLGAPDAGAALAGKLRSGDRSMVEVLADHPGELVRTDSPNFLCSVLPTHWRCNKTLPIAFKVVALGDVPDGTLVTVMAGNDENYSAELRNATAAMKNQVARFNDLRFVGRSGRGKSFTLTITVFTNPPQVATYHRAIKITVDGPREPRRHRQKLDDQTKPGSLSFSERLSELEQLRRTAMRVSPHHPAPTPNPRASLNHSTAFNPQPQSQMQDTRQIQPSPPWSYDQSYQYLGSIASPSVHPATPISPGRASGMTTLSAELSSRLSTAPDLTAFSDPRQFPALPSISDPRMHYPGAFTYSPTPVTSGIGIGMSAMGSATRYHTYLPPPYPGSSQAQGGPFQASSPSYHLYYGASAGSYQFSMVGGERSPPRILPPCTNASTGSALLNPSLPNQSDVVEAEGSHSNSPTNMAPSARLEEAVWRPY

In the case of CTCCTTCCTGTGTGTTACTCTTAAAAACCACAGAGG, the ETS1 binding intensity in the assay with ETS1 [1] was found to be 519; with ETS1 [2], 1780. The same sequence had an RUNX1 binding intensity with RUNX1 of 1230.

In the case of AAACTACACCTCAGAGGATGTGGTTCCTTCTCTCAT, the ETS1 binding intensity was determined as 1130 with ETS1 [1] and 1730 in the assay with ETS1 [2]. In the assay with RUNX1, this sequence showed an RUNX1 binding intensity of 854.

Regarding CTCACTCATCTGACTTCCTGCGGTTTACGACAACAG, the results for the ETS1 binding intensity in the assay with ETS1 [1] and with ETS1 [2] were 1200 and 1970, respectively. This sequence gave an RUNX1 binding intensity in the assay with RUNX1 of 11100.

Consider GCTCGGAAATACCAATATTGGGCTGTGGTATTTGAA, for which the ETS1 binding intensity in the assay with ETS1 [1] came to 412; in the assay with ETS1 [2], 626. For the same sequence, the RUNX1 binding intensity with RUNX1 was determined as 911.

Consider CAATGGATGGCCACATCCTCACCACAAACTGAGTCA, for which the ETS1 binding intensity with ETS1 [1] is 368; with ETS1 [2] it was 647. Moreover, the RUNX1 binding intensity in the assay with RUNX1 stood at 939.

For the sequence TCTTCTTCCTCCCCCACCCCAAAAGCCACAGGTGAC, the results for the ETS1 binding intensity with ETS1 [1] and in the assay with ETS1 [2] were 492 and 441, respectively. For the same sequence, in the assay with RUNX1, the RUNX1 binding intensity turned out to be 1290.

Consider ACAAGGAGGAAAAGGAAATGAACCACGAATAGCAAA, for which the ETS1 binding intensity with ETS1 [1] turned out to be 1220; with ETS1 [2] it was 1160. The RUNX1 binding intensity in the assay with RUNX1 came out at 817.

On to AGAAGCTGCAGTCCCGGAAGCGGTTTTAGGGGGCCG, for which the ETS1 binding intensity with ETS1 [1] came to 4220; in the assay with ETS1 [2] it was 10100. The sequence also gave an RUNX1 binding intensity with RUNX1 of 725.

As to TACAATTCGCACCGGAACTTGCGGCCCGGCTTCATT, the ETS1 binding intensity was 3630 with ETS1 [1] and 4640 in the assay with ETS1 [2]. The same sequence yielded an RUNX1 binding intensity with RUNX1 of 729.

CGGGACTTCCTGTCTTCCCTGTTGCGGAGCTCTGAA: the ETS1 binding intensity with ETS1 [1] is 1720; with ETS1 [2] it was 1830. Moreover, in the assay with RUNX1, the RUNX1 binding intensity was 780.

As for AGAGTCTTTTTTCCTGAGCGTTTGCGGTTTTGACTT, the ETS1 binding intensity in the assay with ETS1 [1] stood at 430; in the assay with ETS1 [2] it was 1690. In addition, the RUNX1 binding intensity in the assay with RUNX1 came to 10500.

For the sequence TGCGCCGGAAGTGCATGAGCTGCCGATGTGGTGCTT, the values for the ETS1 binding intensity with ETS1 [1] and with ETS1 [2] were 4760 and 5410, respectively. For the same sequence, the RUNX1 binding intensity with RUNX1 was 715.

With GCAGCTCTGGCAGGATGCGGTTAAATATGTAGCCAC, the figures for the ETS1 binding intensity with ETS1 [1] and in the assay with ETS1 [2] were 2030 and 12800, respectively. The sequence further yielded an RUNX1 binding intensity in the assay with RUNX1 of 2690.

Consider CCGCCACCGGAAGCGCCCTCCTAATCCCCGCAGCGC, for which the ETS1 binding intensity with ETS1 [1] came out at 6290; in the assay with ETS1 [2] it was 6170. Besides, the RUNX1 binding intensity with RUNX1 came out at 978.

As for TAAAGAAACAGGATGACTGTGGTTTACTGCGAGCAT, the ETS1 binding intensity turned out to be 500 with ETS1 [1] and 1000 in the assay with ETS1 [2]. In addition, the RUNX1 binding intensity in the assay with RUNX1 was found to be 830.

As to TTGCTTTATCACTTCCTGTTTGAGGTTTATATCCAT, the ETS1 binding intensity amounted to 5630 in the assay with ETS1 [1] and 9450 with ETS1 [2]. This sequence also gave an RUNX1 binding intensity with RUNX1 of 1590.

Turning to TCCCTCCTTCCGCTCTGGTTTTGTGGTTGCTTGCTG, the ETS1 binding intensity came to 902 with ETS1 [1] and 1620 with ETS1 [2]. The RUNX1 binding intensity in the assay with RUNX1 came to 1490.

Regarding GCTCCCTGGACAGGATGTGGTGCCGAGTAAACAGCT, the ETS1 binding intensity came to 4470 in the assay with ETS1 [1] and 5380 with ETS1 [2]. Besides, the RUNX1 binding intensity with RUNX1 stood at 645.

Regarding TTTCTGACACTCTCAGGATGTGGGTTTTCGCACTGT, the ETS1 binding intensity with ETS1 [1] was 1230; in the assay with ETS1 [2] it was 6000. Also, the RUNX1 binding intensity with RUNX1 amounted to 797.

As to CTGCAGATGCATTTCCTTTTTGTGGTAGCAAGCGTG, the ETS1 binding intensity in the assay with ETS1 [1] turned out to be 570; in the assay with ETS1 [2], 932. This sequence returned an RUNX1 binding intensity in the assay with RUNX1 of 805.

AGCCCGGCTTCCGGCGCGTGCCGCTGCGGCTGCAGG: the ETS1 binding intensity was determined as 791 in the assay with ETS1 [1] and 1030 with ETS1 [2]. Besides, the RUNX1 binding intensity with RUNX1 was determined as 678.

Consider TCTGTGAAAAAGGATGTGCGGTTATGGAGGAGAACT, for which the ETS1 binding intensity worked out at 970 with ETS1 [1] and 3460 in the assay with ETS1 [2]. The sequence further gave an RUNX1 binding intensity with RUNX1 of 1210.

In the case of AAACATCATAGGAAGTGGATTTTGTGGTGAGAGACA, the results for the ETS1 binding intensity with ETS1 [1] and with ETS1 [2] were 1160 and 3880, respectively. The RUNX1 binding intensity in the assay with RUNX1 came to 870.

In the case of TGGACGTAACACTCAGGAAGTGGTCAACCTTGCTGC, the ETS1 binding intensity amounted to 2630 with ETS1 [1] and 5810 in the assay with ETS1 [2]. The RUNX1 binding intensity with RUNX1 was found to be 820.

As for CCCACCCAGGAAGCCGTCCTAACCACAACAGCCCTC, the ETS1 binding intensity with ETS1 [1] came to 514; in the assay with ETS1 [2], 2580. This sequence also had an RUNX1 binding intensity with RUNX1 of 4100.

Take TGCAGCCTATTTCCTCTAACCCGCAGATCCACTATG: the ETS1 binding intensity with ETS1 [1] came out at 536; with ETS1 [2], 728. The same sequence showed an RUNX1 binding intensity in the assay with RUNX1 of 1470.

For the sequence CCCAGCCGAGGGAGGAAGCCTGCGGTCACTGCCATC, the ETS1 binding intensity with ETS1 [1] was found to be 402; in the assay with ETS1 [2] it was 2740. The sequence further had an RUNX1 binding intensity with RUNX1 of 1640.

AGAAGCTTCTACAGGAAACCACTAATGGAGACAGAG: the ETS1 binding intensity with ETS1 [1] came to 1440; with ETS1 [2] it was 1970. This sequence also came in with an RUNX1 binding intensity with RUNX1 of 782.

With GTGTTTCCTCTTTGTTTTGGGGCTGTGGTTGCCACA, the ETS1 binding intensity with ETS1 [1] is 414; with ETS1 [2], 600. Also, in the assay with RUNX1, the RUNX1 binding intensity was 1330.

As for GAGTACAGGAAATGCAAAGTAAAACCACAGTGAGAT, the ETS1 binding intensity was 1460 in the assay with ETS1 [1] and 4550 with ETS1 [2]. The RUNX1 binding intensity in the assay with RUNX1 came to 904.

For the sequence CAAGAGCCGGAAGTCCCTTGTGCCGCAGTCCTTCCC, the ETS1 binding intensity with ETS1 [1] is 5720; with ETS1 [2], 6680. In the assay with RUNX1, this sequence displayed an RUNX1 binding intensity of 800.

For the sequence CAGGCCTTTCCTGCTATCGTTTGTGGTTTGAGCAGT, the results for the ETS1 binding intensity with ETS1 [1] and with ETS1 [2] were 429 and 1120, respectively. Moreover, in the assay with RUNX1, the RUNX1 binding intensity worked out at 1940.

Consider GGGCCCACATCCGGCGCGCGCAACCGCAGCCTACTG, for which the results for the ETS1 binding intensity with ETS1 [1] and in the assay with ETS1 [2] were 1120 and 6540, respectively. This sequence displayed an RUNX1 binding intensity with RUNX1 of 2530.

GGAACAGGAAAAGCCTCCGGCAGCCCCTGCGGGCGG: the ETS1 binding intensity in the assay with ETS1 [1] stood at 539; with ETS1 [2] it was 941. Besides, in the assay with RUNX1, the RUNX1 binding intensity was 719.

As to CTGTGCGAGGCAGGATGTGGTCTCCCGCCACCAGGG, the values for the ETS1 binding intensity with ETS1 [1] and with ETS1 [2] were 5450 and 13800, respectively. The same sequence returned an RUNX1 binding intensity in the assay with RUNX1 of 788.

As to GTGCAGGCCGGAAGGAAAAGGGTTGTGGGGCTCATT, the values for the ETS1 binding intensity in the assay with ETS1 [1] and with ETS1 [2] were 1180 and 1420, respectively.

With TGCCGGAAGCCCGCCAGGCACAGGACCCGCAGGGGT, the ETS1 binding intensity in the assay with ETS1 [1] turned out to be 588; with ETS1 [2] it was 545.

As to TGGTGCCAAACATCCGCTAGCCACAGAAAAACCGAC, the figures for the ETS1 binding intensity with ETS1 [1] and with ETS1 [2] were 778 and 1170, respectively. This sequence yielded an RUNX1 binding intensity with RUNX1 of 826.

Regarding CTCCCCCAGCACATCCTCTGCCACCGCTGCCTTTCC, the results for the ETS1 binding intensity in the assay with ETS1 [1] and with ETS1 [2] were 579 and 361, respectively.

In the case of AGACCCGGATATGCGCCGGGGACCCCCAGACCGCGC, the ETS1 binding intensity with ETS1 [1] was 743; with ETS1 [2] it was 697. The RUNX1 binding intensity with RUNX1 is 733.

GACACCTGAGAGGATGTGTGGCTTTGTGCTATGAGA: the ETS1 binding intensity with ETS1 [1] amounted to 769; with ETS1 [2], 847.

Turning to GTCAGGAAACACATAGTTGTGTTTAACCTCAGGAAA, the ETS1 binding intensity amounted to 466 with ETS1 [1] and 399 with ETS1 [2].

For the sequence CCCGCTGTCACTTCCTGCTTCCCTCCCGCACACGTG, the ETS1 binding intensity turned out to be 2700 with ETS1 [1] and 2310 with ETS1 [2]. The sequence further gave an RUNX1 binding intensity with RUNX1 of 1920.
